# Results published in PubChem BioAssay.
# Active and inactive are the calls of the source.
# Key:
# [1] = target: Albumin (Bos taurus) (UniProt P02769); assay: compounds binding labelled BSA control protein – biochemical, small-molecule microarray, Alexa647 label, 635/667 nm fluorescence, artefact control for SMM control protein annotation, profiling panel (AID 1118); conditions: BSA-A647 binding, fluorescence 635 nm, higher = more signal;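 further: score merges 667 nm emission intensity and signal-to-noise per printed compound spot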
# [2] = probe aXIP binding to arrayed compounds – biochemical, NeuroSMM set, 635/667 nm fluorescence, primary screen (AID 1119); conditions: small-molecule microarray, higher = more signal, called active from +8 up or from −8 down;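 further: probe is the protein aXip251-270 applied at 1 µg/mL to compound-printed slides; binding of probe to printed compounds measured as 667 nm fluorescence plus signal to noise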
# [3] = probe aNOTCH3 binding on compound microarray – biochemical, small-molecule microarray, 635/667 nm fluorescence, primary screen (AID 1120); conditions: higher = more signal;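 further: probe is a biotin-tagged antibody raised against NOTCH3 rather than NOTCH3 protein; score merges spot fluorescence near 667 nm with spot signal to noise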
# [4] = probe aNOTCH2 binding on compound microarray – biochemical, small-molecule microarray, 635/667 nm fluorescence, primary screen (AID 1121); conditions: higher = more signal;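 further: score merges feature fluorescence read at 667 nm with its signal to noise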
# [5] = target: Carbonic anhydrase 2 (Homo sapiens) (UniProt P00918); assay: compounds binding carbonic anhydrase 2 – biochemical, small-molecule microarray, Alexa647-labelled CAII, profiling panel (AID 1122); conditions: CAII-A647 binding fluorescence, higher = more signal
# [6] = COS7 lysate on small-molecule microarray, probe aHis, 635 nm (AID 1123); conditions: COS7 cell lysate, fluorescence, higher = more signal;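 further: z-score combines 667nm fluorescence intensity with signal-to-noise per printed compound spot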
# [7] = probe aLAP1 signal on lysate-treated microarray – cell lysate, small-molecule microarray, COS7 lysate, primary screen (AID 1124); conditions: probe aLAP1, fluorescence, higher = more signal;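 further: lysate comes from COS7 cells expressing LAP1 and is applied at 0.3 µg/mL; score merges spot fluorescence near 667 nm with signal-to-noise over triplicate slides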
# [8] = system: Sam68 (KHDRBS1); assay: compounds binding KHDRBS1 protein – biochemical, small-molecule microarray, 635 nm fluorescence, primary screen (AID 1125); conditions: higher = more signal;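 further: score merges 667 nm channel intensity with signal to noise over triplicate slides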
# [9] = system: Chordin-like protein 2 (CHRDL2); assay: compounds binding chordin-like 2 – biochemical, small-molecule microarray, 635 nm fluorescence, primary screen (AID 1126); conditions: fluorescence 635 nm, higher = more signal;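 further: printed compound slides probed with Chrdl2 protein at 4 µg/mL for 1 h at 4 C; score merges 667 nm emission intensity with signal to noise over three replicate slides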
# [10] = target: Concanavalin-A (Canavalia ensiformis) (UniProt P02866); assay: compounds binding concanavalin A lectin – biochemical, small-molecule microarray, Alexa647 label, 635 nm, artefact control for SMM control protein annotation, primary screen (AID 1127); conditions: ConA-A647 binding fluorescence, higher = more signal;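 further: z combines 667 nm emission intensity with signal-to-noise across three replicate slides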
# [11] = compounds binding Alexa647 anti-His antibody – biochemical, small-molecule microarray, 635 nm fluorescence, artefact control for SMM control protein annotation, primary screen (AID 1128); conditions: higher = more signal;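 further: score merges feature fluorescence with signal-to-noise for each printed compound spot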
# [12] = system: Human papillomavirus type 1a E7 protein (residues 1-88); assay: HPV1a E7 small-molecule binders, primary screen, biochemical, small-molecule microarray, residues 1-88, 635 nm (AID 1129); conditions: small-molecule microarray binding, fluorescence 635 nm; higher = more signal
# [13] = target: Focal adhesion kinase 1 (Homo sapiens) (UniProt Q05397); assay: PTK2 protein binding on printed compound slides – biochemical, small-molecule microarray, 635/667 nm fluorescence, BSA, DTT, primary screen (AID 1130); conditions: 635 nm fluorescence, higher = more signal;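 further: composite of spot emission at 667 nm and signal to noise over triplicate slides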
# [14] = system: Fibrinogen (Alexa647-labelled); assay: Alexa647-fibrinogen binding to printed small molecules – biochemical, small-molecule microarray, 635/667 nm fluorescence, artefact control for SMM control-protein annotation, profiling panel (AID 1131); conditions: fibrinogen-A647 binding fluorescence, higher = more signal;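 further: z-score merges 667 nm fluorescence with per-spot signal-to-noise over triplicate slides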
# [15] = target: Follistatin (Homo sapiens) (UniProt P19883); assay: FST protein binding to printed compounds – biochemical, small-molecule microarray, 635/667 nm fluorescence, primary screen (AID 1132); conditions: 635 nm fluorescence, higher = more signal
# [16] = target: Fibroblast growth factor 2 (Homo sapiens) (UniProt P09038); assay: basic fibroblast growth factor binding to printed compounds – biochemical, small-molecule microarray, 635/667 nm fluorescence, primary screen (AID 1133); conditions: FGF2, fluorescence 635/667, higher = more signal
# [17] = JC-1 mitochondrial potential readout, lung cancer cells – cell-based, A549, JC-1 fluorescence, basal, 24 h, 100 nL, profiling panel (AID 1138); conditions: higher = more signal;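 further: A549 lung adenocarcinoma cells under basal conditions with no added stimulus; test concentration not given here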
# [18] = system: Lefty1; assay: Lefty1 protein binding to printed compounds – biochemical, small-molecule microarray, 635/667 nm fluorescence, primary screen (AID 1139); conditions: fluorescence 635/667, higher = more signal
# [19] = system: wheat germ agglutinin (Triticum aestivum), Alexa647-labelled; assay: Alexa647-WGA lectin binding to printed small molecules – biochemical, small-molecule microarray, 635/667 nm fluorescence, artefact control for SMM control-protein annotation, profiling panel (AID 1140); conditions: WGA-A647 binding, 635 nm fluorescence, higher = more signal;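 further: score merges 667 nm feature emission with signal to noise over triplicate slides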
# [20] = target: Luciferin 4-monooxygenase (Photinus pyralis) (UniProt P08659); assay: inhibition of purified Photinus pyralis luciferase – biochemical, luminescence, purified enzyme, 2006 set, primary screen (AID 1141); conditions: purified firefly luciferase, SteadyGlo luminescence, 30 min; higher = more signal, called active from +8 up or from −8 down;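 further: cell-free assay with purified firefly luciferase at 100 ng per well in PBS; test concentration not given here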
# Chain of Luciferin 4-monooxygenase (Photinus pyralis) (P08659 whole entry, looked up): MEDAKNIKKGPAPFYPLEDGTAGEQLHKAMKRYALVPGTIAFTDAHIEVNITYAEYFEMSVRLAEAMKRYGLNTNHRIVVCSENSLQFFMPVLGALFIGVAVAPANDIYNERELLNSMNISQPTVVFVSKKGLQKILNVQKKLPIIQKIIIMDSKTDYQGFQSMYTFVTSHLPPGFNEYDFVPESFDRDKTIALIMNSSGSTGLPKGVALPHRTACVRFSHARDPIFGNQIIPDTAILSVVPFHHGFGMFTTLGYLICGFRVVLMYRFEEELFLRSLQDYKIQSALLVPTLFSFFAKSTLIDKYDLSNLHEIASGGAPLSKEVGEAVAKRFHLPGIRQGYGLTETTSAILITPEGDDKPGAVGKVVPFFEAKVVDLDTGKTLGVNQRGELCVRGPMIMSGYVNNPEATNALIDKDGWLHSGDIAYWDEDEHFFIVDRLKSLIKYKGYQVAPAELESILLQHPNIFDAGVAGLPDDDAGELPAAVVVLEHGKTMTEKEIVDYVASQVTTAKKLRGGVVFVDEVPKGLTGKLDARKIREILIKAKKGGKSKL
# Chain of Concanavalin-A (Canavalia ensiformis) (P02866 whole entry, looked up): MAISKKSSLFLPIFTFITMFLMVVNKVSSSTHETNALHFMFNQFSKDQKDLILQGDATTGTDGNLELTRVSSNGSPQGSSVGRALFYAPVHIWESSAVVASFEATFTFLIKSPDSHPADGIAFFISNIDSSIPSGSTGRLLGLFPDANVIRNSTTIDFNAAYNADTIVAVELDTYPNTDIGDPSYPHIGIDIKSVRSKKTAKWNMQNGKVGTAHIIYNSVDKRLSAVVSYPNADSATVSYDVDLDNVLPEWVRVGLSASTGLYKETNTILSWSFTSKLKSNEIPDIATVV
# Chain of Albumin (Bos taurus) (P02769 whole entry, looked up): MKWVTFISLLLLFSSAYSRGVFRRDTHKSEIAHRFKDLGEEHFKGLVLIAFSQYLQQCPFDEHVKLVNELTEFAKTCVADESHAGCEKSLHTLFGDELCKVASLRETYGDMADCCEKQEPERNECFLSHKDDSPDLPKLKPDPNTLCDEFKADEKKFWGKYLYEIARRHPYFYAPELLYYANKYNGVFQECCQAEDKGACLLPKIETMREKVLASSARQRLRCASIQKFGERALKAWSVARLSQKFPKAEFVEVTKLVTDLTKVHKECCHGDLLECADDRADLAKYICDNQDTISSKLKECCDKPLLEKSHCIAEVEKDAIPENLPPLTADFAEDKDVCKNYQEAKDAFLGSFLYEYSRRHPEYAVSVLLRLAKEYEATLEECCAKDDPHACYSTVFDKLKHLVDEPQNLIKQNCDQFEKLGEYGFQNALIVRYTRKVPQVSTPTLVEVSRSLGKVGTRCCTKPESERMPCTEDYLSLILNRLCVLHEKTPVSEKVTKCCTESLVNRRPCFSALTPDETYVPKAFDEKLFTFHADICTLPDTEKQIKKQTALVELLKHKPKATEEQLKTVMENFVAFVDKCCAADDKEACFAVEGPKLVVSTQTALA
# Chain of Fibroblast growth factor 2 (Homo sapiens) (P09038 whole entry, looked up): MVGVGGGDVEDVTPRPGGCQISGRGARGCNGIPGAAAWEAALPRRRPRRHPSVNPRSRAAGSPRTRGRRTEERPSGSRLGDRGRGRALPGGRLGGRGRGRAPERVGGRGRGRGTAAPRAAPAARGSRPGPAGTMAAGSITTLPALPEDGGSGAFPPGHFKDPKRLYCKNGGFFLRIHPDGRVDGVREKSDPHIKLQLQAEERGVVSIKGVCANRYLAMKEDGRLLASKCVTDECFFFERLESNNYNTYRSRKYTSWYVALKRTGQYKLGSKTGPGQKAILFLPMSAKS
# Chain of Focal adhesion kinase 1 (Homo sapiens) (Q05397 whole entry, looked up): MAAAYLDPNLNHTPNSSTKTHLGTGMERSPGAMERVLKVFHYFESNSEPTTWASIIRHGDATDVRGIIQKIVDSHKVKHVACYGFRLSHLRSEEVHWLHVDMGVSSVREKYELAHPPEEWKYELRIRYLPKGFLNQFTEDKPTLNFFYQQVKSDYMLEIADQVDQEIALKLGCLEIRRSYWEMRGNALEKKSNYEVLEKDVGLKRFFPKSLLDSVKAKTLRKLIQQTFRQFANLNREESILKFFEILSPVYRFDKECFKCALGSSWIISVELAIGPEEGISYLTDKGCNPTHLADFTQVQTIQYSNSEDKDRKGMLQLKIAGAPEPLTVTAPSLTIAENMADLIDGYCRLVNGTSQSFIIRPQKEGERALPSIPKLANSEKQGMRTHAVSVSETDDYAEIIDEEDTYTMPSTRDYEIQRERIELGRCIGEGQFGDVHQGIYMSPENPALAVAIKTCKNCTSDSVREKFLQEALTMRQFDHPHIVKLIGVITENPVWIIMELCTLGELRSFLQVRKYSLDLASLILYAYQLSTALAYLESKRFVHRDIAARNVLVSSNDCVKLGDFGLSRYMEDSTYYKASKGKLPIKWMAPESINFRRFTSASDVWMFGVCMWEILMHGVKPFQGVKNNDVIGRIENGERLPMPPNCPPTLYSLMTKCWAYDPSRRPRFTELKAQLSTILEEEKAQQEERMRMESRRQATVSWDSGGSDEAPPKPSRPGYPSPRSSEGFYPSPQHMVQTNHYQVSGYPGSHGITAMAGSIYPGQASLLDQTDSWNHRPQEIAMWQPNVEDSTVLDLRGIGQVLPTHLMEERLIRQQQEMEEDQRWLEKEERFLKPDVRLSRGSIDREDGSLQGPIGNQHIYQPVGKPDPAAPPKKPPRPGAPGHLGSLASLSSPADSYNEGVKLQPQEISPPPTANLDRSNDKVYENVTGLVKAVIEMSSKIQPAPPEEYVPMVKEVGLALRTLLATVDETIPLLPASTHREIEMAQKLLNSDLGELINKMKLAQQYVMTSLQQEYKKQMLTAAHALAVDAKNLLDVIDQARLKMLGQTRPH
# Chain of Follistatin (Homo sapiens) (P19883 whole entry, looked up): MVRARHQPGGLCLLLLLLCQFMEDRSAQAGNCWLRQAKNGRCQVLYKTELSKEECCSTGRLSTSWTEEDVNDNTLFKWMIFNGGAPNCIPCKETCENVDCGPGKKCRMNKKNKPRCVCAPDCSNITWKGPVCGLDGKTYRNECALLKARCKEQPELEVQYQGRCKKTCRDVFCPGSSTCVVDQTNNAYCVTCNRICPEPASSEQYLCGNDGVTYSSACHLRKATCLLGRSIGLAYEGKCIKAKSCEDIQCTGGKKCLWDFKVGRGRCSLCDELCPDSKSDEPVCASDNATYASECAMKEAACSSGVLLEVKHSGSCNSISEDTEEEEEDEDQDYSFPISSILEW
Compound,composite z-score [1],composite Z-score [2],composite z-score [3],composite z-score [4],composite z-score [5],composite z-score [6],composite z-score [7],composite z-score [8],composite z-score [9],composite z-score [10],composite z-score [11],composite z-score [12],composite z-score [13],composite z-score [14],composite z-score [15],composite z-score [16],z-score [17],composite z-score [18],composite z-score [19],z-score [20]
C[C@H]1NC(=O)[C@@]23C(=O)N[C@@H](Cc4ccccc4)C2[C@H](C)[C@@]2(C)O[C@H]2C3/C=C/C/C=C\CNC(=O)[C@H](Cc2ccccc2)NC1=O (stereo not given in full),-0.474,-0.721 (inactive),-0.145,-0.127,0.281,0.205,0.0898,0.127,0.636,0.501,0.624,-0.0861,-0.219,0.617,0.884,0.811,-0.0755,0.942,0.404,-0.203 (inactive)
CCCNC(=O)[C@@]1(c2ccc([N+](=O)[O-])cc2)CC(=O)N(C2CCCCC2)[C@@H]1c1ccc(CO)cc1,0.0308,0.173 (inactive),0.135,-0.0406,0.66,2.01,0.999,1.25,0.19,0.95,1.86,1.24,0.548,0.831,1.24,1.66,1.34,0.344,0.533,-0.92 (inactive)
NC(=O)NCC#Cc1ccc2c(c1)[C@]1(C(=O)N2)[C@H](C(=O)O)[C@H]2C(=O)O[C@H](c3ccccc3)[C@H](c3ccccc3)N2[C@@H]1c1ccc(OCCO)cc1,0.351,-0.131 (inactive),-0.161,-0.143,0.355,0.822,0.613,1.27,0.241,0.962,0.894,0.643,0.116,0.57,1.18,0.239,-0.765,0.183,0.553,-2.23 (inactive)
[N-]=[N+]=Nc1ccccc1[C@H]1OC(c2ccc(OCCCO)cc2)=N[C@@]1(Cc1ccccc1)C(=O)N1CCCCC1,0.899,0.498 (inactive),0.369,0.208,0.38,2.36,0.19,1.13,0.618,1.19,1.55,1.2,0.724,0.963,1.45,1.67,-1.43,0.0229,0.945,-6.62 (inactive)
COc1cc2c(cc1OC)CN(C(=O)[C@@H]1[C@H]3C(=O)O[C@H](c4ccccc4)[C@H](c4ccccc4)N3[C@H](c3ccc(OCCO)cc3)[C@@]13C(=O)Nc1ccccc13)CC2,0.299,0.817 (inactive),0.131,-0.114,0.634,2.25,0.141,1.31,0.508,1.15,1.04,1.25,0.164,0.971,1.31,1.26,-0.957,1.19,1.3,-1.65 (inactive)
